PubChem BioAssay (NCATS)
Inconclusive results are not listed. Entries that show only a call come without a potency. Calls of active or inactive are those of the source. The call rests on the fitted dose curve; in most records, active means well fitted cell-killing curve with a large enough effect; inconclusive means small, poorly fitted or top-dose-only effect; inactive means flat fitted curve, though single readings scatter.
Potency means the concentration at half of the fitted maximal effect.

Test: MultiTox-Fluor Cytotoxicity Assay - LYMP1-001 - Live Cells (AID 947)
Settings: LYMP1-001 lymphoblastoid cells, live-cell protease fluorescence viability; series mostly up to 92.2 µM
Text: NIH Chemical Genomics Center [NCGC]
NIH Molecular Libraries Screening Centers Network [MLSCN]
National Institutes of Environmental Health Sciences [NIEHS]
National Toxicology Program [NTP]
We have developed a 1536-well cell-based assay for quantitative high throughput screening (qHTS) against a number of cell lines to determine in vitro cytotoxicity of small molecules. This particular assay uses a human lymphoblastoid cell line (LYMP1-001) purchased from Coriell Institute.
NCGC Assay Protocol Summary:
The MultiTox-Fluor Cytotoxicity Assay (Promega) is a homogeneous method to simultaneously measure the relative number of live and dead cells in culture by detecting changes in cell membrane integrity. There are two fluorogenic peptide substrates in the assay reagent. Viable cells are determined when the cell-permeant substrate (GF-AFC) enters the cell and is cleaved by protease from live cells resulting in liberated fluorophore. This live-cell protease activity restricted to viable cells is proportional to cell number. The dead cells are determined by using fluorogenic cell-impermeant peptide substrate (bis-AAF-R110) which cleaved by dead cell proteases leaking from damaged cell membrane.
Using the MultiTox-Fluor Cytotoxicity Assay, the relative number of live cells was measured in the lymphoblastoid cell line with complete culture medium following compound treatment for 16 hours. The assay was performed in opaque black Kalypsys 1536-well plates. In the screen, tetraoctylammonium bromide was used as positive control. Library compounds were measured for their ability to cause acute toxicity in the cell line, as reflected by a decrease in live cell protease activity, in a concentration-dependent manner. […] AC50 values were determined from concentration-response data modeled with the standard Hill equation.
qHTS protocol for MultiTox-Fluor Cytotoxicity assay
[Step] [Parameter] [Value] [Description]
1. Reagent; 5 uL; 2500 lymphoblastoid cells/well
2. Time; 5 hr; 37 C incubation
4. Controls; 23 nL; Tetraoctylammonium bromide 6.4pM to 92 uM
5. Time; 16 hr; 37 C incubation
6. Reagent; 5 uL; MuliTox-Fluor Assay reagent
7. Time; 60 min; Room Temperature
8. Detection; live-cell fluorescence (Ex/Em=405/510); EnVision plate reader
Keywords: cell viability, cytotoxicity, lymphoblastoid cell line, fluorescence, NTPHTS, NTPHTS_NCGC, NIEHS, EPA, DSSTox, MLSMR, MLSCN, NIH Roadmap, qHTS, NCGC
With `Cc1ccnc2c1NC(=O)c1cccnc1N2C1CC1` the Potency was “inactive”.
With `Cc1nnc(NS(=O)(=O)c2ccc(N)cc2)s1` the Potency was “inactive”.
For `C[C@]12C=CC(=O)C=C1CC[C@@H]1[C@@H]2C(=O)C[C@@]2(C)[C@H]1CC[C@]2(O)C(=O)CO`, the Potency was “inactive”.
With `O=C(O)c1cc(=O)[nH]c(=O)[nH]1` the Potency was “inactive”.
With `O=C(N[C@H](CO)[C@H](O)c1ccc([N+](=O)[O-])cc1)C(Cl)Cl` the Potency was “inactive”.
With `CN(C)c1ccc(C(=C2C=CC(=[N+](C)C)C=C2)c2ccc(N(C)C)cc2)cc1` the Potency was 25.1 µM (active).
With `Cc1cc(NS(=O)(=O)c2ccc(N)cc2)no1` the Potency was “inactive”.
For `CC(=O)[C@H]1CC[C@H]2[C@@H]3CCC4=CC(=O)CC[C@]4(C)[C@H]3CC[C@]12C`, the Potency was “inactive”.
For `NC(N)=NC(N)=NCCc1ccccc1`, the Potency was “inactive”.
For `NNC(=O)c1ccncc1`, the Potency was “inactive”.
For `N=C(N)c1ccc(OCCCCCOc2ccc(C(=N)N)cc2)cc1`, the Potency was “inactive”.
In the case of `CC[C@H](C)C(=O)O[C@H]1C[C@@H](C)C=C2C=C[C@H](C)[C@H](CC[C@@H]3C[C@@H](O)CC(=O)O3)[C@H]21`, the Potency is reported as “inactive”.
With `Cc1ncc([N+](=O)[O-])n1CCO` the Potency was “inactive”.
With `Cc1noc(NS(=O)(=O)c2ccc(N)cc2)c1C` the Potency was “inactive”.
In the case of `CCc1cc(C(N)=S)ccn1`, the Potency is reported as “inactive”.
